Only some compounds are listed: those with a hit (about 4% of all), similar ones and a draw of the others.
HIF-2a block – HIF-2a reporter inhibitors, primary screen, luminescence, 786-0 RCC cells; AID 624352, 2012; 360,000 tested, 0.72% active; inhibition, % at 18.8 µM; 786-0 RCC cells HIF-2a reporter, luciferase luminescence, overnight;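 active means inhibition of the luminescence signal of 40% or more relative to plate controls, in a single-dose primary screen at 18.75 µM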
TWEAK-Fn14 inh – inhibitors of TWEAK-Fn14 signaling, primary screen, luciferase reporter cells, uHTS; TWEAK-stimulated Fn14 reporter cells, luciferase luminescence, 8 h; inhibition, % at 10 µM; 360,000 tested, 2% active; in the data active means inhibition above about 50%
TROY signal inh – inhibitors of TROY-driven NF-kB signaling, primary screen, Q293 LMP1-TROYcd cells, NF-kB luciferase, uHTS; 360,000 tested, 0.98% active; AID 1347056, 2019; inhibition, % at 10 µM; Q293 LMP1-TROYcd NF-kB luciferase reporter, 4 h;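 active means compounds whose plate-normalised and pattern-corrected inhibition of the luciferase reporter signal at the single screening dose is 50% or more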
Peg3 prom inh-1 – Peg3 promoter-driven luciferase inhibitors, primary screen, cell-based, HeLa, luciferase luminescence | HeLa PEG-Prom luciferase reporter, overnight | inhibition, % at 20 µM | 360,000 tested, 1.7% active | AID 588405, 2011;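 active means inhibition of at least 50% at 20 µM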
LMP1 NFkB inh – EBV LMP1-driven NF-kappaB luciferase reporter inhibitors, primary screen, cell-based, luminescence, single point. LMP1-induced NF-kappaB luciferase reporter cells. inhibition, % at 12.5 µM. 350,000 tested, 0.69% active. AID 504558, 2011; in the data active means inhibition above about 41%; inconclusive means no clear call, values can overlap the other calls;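 further: 0% = neutral control wells and 100% = reference inhibitor control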
MITF TRPM1 inh – inhibitors of MITF-dependent TRPM1 promoter reporter, primary screen, cell-based, SK-MEL-5, single point, luciferase. SK-MEL-5 TRPM1 promoter luciferase, 24 h. inhibition, % at 12.5 µM. 330,000 tested, 0.83% active. AID 488899, 2010;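 active means mean inhibition across replicates of 60% or more, whatever share of single replicates reaches that level; inconclusive means some that reach 60%, reason not given; inactive means mean inhibition across replicates below 60%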
Peg3 prom inh-2 – Peg3 promoter reporter inhibitors, retest, confirmation, cell-based, HeLa, luciferase reporter, single concentration; shares compounds with Peg3 prom inh-1; HeLa PEG-Prom luciferase reporter, luminescence, overnight; inhibition, % at 20 µM; 1,300 tested, 84% active; AID 602417, 2012;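 active means at 20 µM dose, 40% or more inhibition averaged across four replicates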
An asterisk follows results filed as active; ? = inconclusive; nt = not tested or not shown; ! = not confirmed by another sample.

SMILES	HIF-2a block	TWEAK-Fn14 inh	TROY signal inh	Peg3 prom inh-1	LMP1 NFkB inh	MITF TRPM1 inh	Peg3 prom inh-2
COc1ncnc2c1oc1nc(CC(C)C)c3c(c12)CCCC3	14.1	26.7	-2.8	9.5	4.9	-19.5	nt
CCN(CC)C(=O)CSc1nnc2nnc3cc(C)ccc3n12	3.1	-5.8	-27.0	4.9	-4.0	40.6	nt
Cc1nn(-c2ccccc2)c(N)c1-c1ccccc1	-250.8	-5.2	-63.3	-196.2	8.2	-105.1	nt
COc1cccc(/C=N/NC(=O)c2c(C)nc3ccc(Cl)cn23)c1O	2.1	-32.2	-3.1	56.2*	61.1*	70.5*	71.1*
CCOc1cccc2sc(N(CCCN(C)C)C(=O)c3ccc(S(=O)(=O)N(CC)Cc4ccccc4)cc3)nc12	-4.6	9.8	10.3	94.9*	-21.4	56.9	97.4*
O=c1ccn(C2CCCCC2)c(=O)[nH]1	11.8	11.6	7.9	15.1	nt	nt	nt
CN1CCN(c2nc(-c3ccccc3)c3cc(Cl)ccc3n2)CC1	-7.7	14.6	-26.3	23.2	-17.1	-4.9	nt
CCC(=O)NC(c1ccc(C)cc1)c1ccc2cccnc2c1O (stereo not drawn)	15.6	20.6	21.7	60.5*	?	?	68.5*
CN(C)c1ccc(/C=C/c2nc3ccccc3s2)cc1	61.6*	105.4*	65.2*	102.1*	25.1	77.1*	66.6*
CCOC(=O)C1CCN(c2cc3c(cc2NC(=O)c2ccccc2OCC)n(C)c(=O)n3C)CC1	9.3	28.5	22.4	51.4*	4.5	7.3	45.4*
CCCCC(=O)NC(c1ccc(OC)cc1)c1ccc2cccnc2c1O (stereo not drawn)	18.7	0.1	-0.3	51.9*	64.6*	nt	69.4*
CC(=O)N1CCC(Nc2ccc(C)cc2)CC1	4.5	3.4	-8.4	-7.3	-5.0	nt	nt
Cc1cc(NC(c2ccc(Cl)cc2)c2ccc3cccnc3c2O)no1 (stereo not drawn)	14.3	-31.1	15.0	52.8*	69.6*	77.6*	63.2*
CCOC(=O)C1=C(COCCN)NC(C)=C(C(=O)OC)C1c1ccccc1Cl (stereo not drawn)	5.9	2.8	65.6*!	68.7*!	-4.3	22.4	88.7*
CC(=O)Oc1ccc2c3c(c(=O)oc2c1C)CCCC3	-3.6	11.9	0.7	14.6	11.4	-5.0	nt
CSCCC(NC(=O)c1ccccc1Cl)C(=O)NNC(=O)c1ccncc1 (stereo not drawn)	6.3	2.1	-9.0	-0.3	-1.5	-4.3	nt
COc1ccc(CC(=O)N(Cc2ccccc2)c2ccccc2)cc1S(=O)(=O)N1CCOCC1	8.6	13.6	9.3	56.3*	0.4	6.4	47.4*
CC(=O)Nc1cc2c(cc1Br)-c1ccccc1C2	-230.8	-1.8	-32.2	-250.4	-13.6	-8.3	nt
CC1=CC(C)[C@H](/C=N/n2c(=O)[nH]c3c([nH]c4ccc(C)cc43)c2=O)C(C)C1 (stereo partly drawn)	10.4	8.3	-12.2	61.5*	-16.2	-4.7	33.6
CCCSCCCNC(=O)Cn1nc(CC)n2c(cc3c(OC)cccc32)c1=O	20.8	1.1	2.8	54.0*	3.1	nt	18.3
FC(F)(F)c1nnc(-c2ccccc2)nc1Oc1ccc(Cl)cc1Cl	37.7	-11.6	-6.7	30.7	-6.4	-2.3	nt
COc1ccc(C(=O)Nc2cccc(C(=O)N/N=C/c3ccc(OC)cc3OC)c2)cc1	58.5*	21.9	-26.2	74.2*	66.6*	54.1	77.2*
COc1ccccc1CNC(=O)/C=C/C(=O)O	11.8	-2.2	16.9	3.1	4.6	-0.7	nt
CCOc1ccc(S(=O)(=O)Nc2cccc(C(=O)NCC(c3ccc(OC)cc3)N3CCOCC3)c2)cc1 (stereo not drawn)	17.5	-7.8	-3.8	19.5	1.6	1.9	nt

Source: PubChem
